In PubChem BioAssay AID1467 (National Center for Advancing Translational Sciences (NCATS), 2008):
Screen size: about 230,000 compounds; fewer than 10 were called active. The call rests on the fitted dose curve; in most records, active means well fitted curve in the direction sought with a large enough effect; inconclusive means small, poorly fitted or top-dose-only effect, or effect the other way, or another doubt; inactive means no such curve, though single readings can be large or run the other way. These entries were drawn from the full list.

What follows are compounds tested against Alpha-galactosidase A (Homo sapiens) (UniProt P06280) (assay: qHTS Assay for Inhibitors of Human alpha-Galactosidase at pH 4.5.). Settings: purified enzyme, 4-MU-alpha-Gal fluorescence; series mostly up to 105 µM; activity change, negative = inhibition: at the top concentration.
Text: NIH Chemical Genomics Center [NCGC]
NIH Molecular Libraries Probe Production centers Network [MLPCN]
Assay Submitter (PI): Wei Zheng
Alpha-galactosidase is a homodimeric glycoprotein that hydrolyzes the terminal alpha-galactosyl moieties from glycolipids and glycoproteins. Deficiency of this enzyme results in Fabry Disease with progressive accumulation of globotriaosylceramide and other glycosphingolipids in vascular endothelial cells that causes renal failure, myocardial infarction and stroke, and premature death in patients. It has been reported that the improper folding and trafficking of alpha-galactosidase resulting from the genetic mutations may account for a significant numbers of Fabry patients. […] We optimized this alpha-galactosidase assay in 1536-well plate format for identifying the novel small molecule inhibitors with the structures other than the sugar analogs in order to develop the new pharmacological chaperones. Although this assay has the same protocol as PubChem AID 992, this is a separate project and, therefore, is published as a separate assay
NCGC Assay Protocol Summary:
This is a fluorogenic enzyme assay with 4-Methylumbelliferyl alpha-D-galactopyranoside as the substrate and human […] as the enzyme preparation. Upon the hydrolysis of this fluorogenic substrate, the resulting product, […]. 4-Methyllumbelliferone, can be excited at 365 nm and emits at 440 nm. This fluorescence which can be detected by a standard fluorescence plate reader. Data were normalized to the controls for basal activity (without enzyme) and 100% activity (with enzyme). In the AC50 values were determined from concentration-response data modeled with the standard Hill equation.
Assay buffer: 50 mM citric acid (titrated with potassium phosphate to pH 4.5), 0.005% Tween-20, pH 4.5. (pH 4.5 is an optimal condition for this enzyme assay)
1536-well assay protocol for the human alpha-galactosidase:
(1) Add 2 ul/well of enzyme (12 nM final)
(2) Add 23 nL compounds in DMSO solution. The final titration was 0.7 nM to 77 uM.
(3) Add 1 ul of substrate (400 uM final)
(4) Incubate at room temperature for 20 min.
(5) Add 2 ul stop solution (1M NaOH and 1M Glycine mixture, pH 10)
(6) Detect the assay plate in a ViewLux plate reader (PerkinElmer) with Ex=365 nm and Em=440nm.
Keywords: MLSMR, MLPCN, NIH Roadmap, qHTS, NCGC, : Alpha-galactosidase, Fabry Disease, pharmacological chaperone, chaperone therapy
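Further: 0% = full activity with enzyme and -100% = basal without enzyme.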

Alpha-galactosidase A (Homo sapiens), sequence (P06280 whole entry, looked up): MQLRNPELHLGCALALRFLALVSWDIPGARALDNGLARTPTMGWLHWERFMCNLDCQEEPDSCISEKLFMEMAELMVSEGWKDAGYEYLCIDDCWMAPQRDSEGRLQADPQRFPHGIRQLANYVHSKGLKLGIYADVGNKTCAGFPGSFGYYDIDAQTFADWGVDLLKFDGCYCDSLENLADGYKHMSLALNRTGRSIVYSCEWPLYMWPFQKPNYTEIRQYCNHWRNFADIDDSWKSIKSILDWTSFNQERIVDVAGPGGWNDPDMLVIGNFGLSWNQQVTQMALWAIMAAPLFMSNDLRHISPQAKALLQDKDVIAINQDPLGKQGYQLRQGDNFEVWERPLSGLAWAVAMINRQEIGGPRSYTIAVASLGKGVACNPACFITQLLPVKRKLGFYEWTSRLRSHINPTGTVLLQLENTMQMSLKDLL

Row | SMILES | activity change, negative = inhibition
1 | O=C(Nc1ccc(Br)cn1)C1CCN(S(=O)(=O)c2cccs2)CC1 | 0.23% (inactive)
2 | Cc1c(/C=N\NC(=O)c2cc3ccccc3o2)c2ccccc2n1C | -5.05% (inactive)
3 | Nc1cccc(S(=O)(=O)Nc2ccc(SC(F)F)cc2)c1 | -17.1% (inactive)
4 | COc1ccc(-n2cc(CNC3CCOCC3)c(-c3cccc(F)c3)n2)cc1 | -7.72% (inactive)
5 | Cc1cc(NC(=O)CSCc2nc(-c3cccc(Cl)c3)oc2C)no1 | -2.37% (inactive)
6 | CCCCC/C=C\C[C@H](O)/C=C/C=C/C=C/[C@@H](O)CCCC(=O)O | -2.25% (inactive)
7 | N#CCSc1nn(-c2ccc(F)cc2)c(=S)s1 | 3.17% (inactive)
8 | Cc1nnc(NC(=O)CCC(=O)N2CCC(C)CC2)s1 | 4.8% (inactive)
9 | CCCNC(=O)c1c(Cl)cnn1-c1ccc(C)cc1 | 3.08% (inactive)
10 | COC(=O)C/C=C/[C@@H](C)[C@H](NC(=O)OCC(Cl)(Cl)Cl)c1ccccc1 | -4.23% (inactive)
11 | CC1(OC(=O)c2ccc(Cl)nc2)C(=O)Cc2cc(-c3ccsc3)ncc2C1=O (centres undefined) | 1.62% (inactive)
12 | CC(=O)c1ccc(N2CCN(CC(=O)Nc3ccccc3N3CCOCC3)CC2)cc1 | -10.2% (inactive)
13 | CCCc1ccc(OCc2ccc(C(=O)N/N=C/c3cccc([N+](=O)[O-])c3)o2)c(OC)c1 | 1.3% (inactive)
14 | C/C=C1\C2C=C(C)CC1(N)c1ccc(=O)[nH]c1C2 (centres undefined) | 2.46% (inactive)
15 | CCOC(=O)C1=C(O)/C(=C/c2cc(C)n(-c3ccccc3)c2C)N=C1C | -14.4% (inactive)
16 | CC[C@H](C)[C@@H](NC(=O)O[C@@H]1C(=O)c2cc(OC)ccc2O[C@H]1c1cccc(OC)c1)C(=O)OC | -6.3% (inactive)
17 | Cc1cc(C)cc(C(=O)NCC(=O)OCC(=O)N2CCCCC2)c1 | -3.47% (inactive)
18 | O=C(CN1CCCCCC1)NCCN1C(=O)S/C(=C\c2ccccc2Cl)C1=O | -1.37% (inactive)
19 | Cc1ccccc1-c1ccc(C(=O)O)s1 | -6.19% (inactive)
20 | Cc1nc(-c2ccccc2)sc1-c1nnc(C2CC2)o1 | 2.15% (inactive)
21 | O=c1c(O)c(Br)ccc2c(Br)c(O)c(O)c(O)c12 | -0.0671% (inactive)
22 | O=C(CSc1nc2ccccc2o1)N/N=C/c1ccccc1C(=O)O | 1.17% (inactive)
23 | COc1cc(/C=C(/NC(=O)c2ccccc2)C(=O)Nc2cccc(O)c2)c([N+](=O)[O-])cc1OC | 0.53% (inactive)

Row | SMILES | activity change, negative = inhibition
24 | CN(CCc1cnn(C)c1)Cc1cn(C)nc1-c1ccccc1F | 10.6% (inactive)
25 | CC1=C2[C@@H](O)[C@H]([C@@H](C)C(=O)NCCC(C)C)CC[C@@]2(C)C=CC1=O | 0.591% (inactive)
26 | CC/C=C\C/C=C\C/C=C\C/C=C\C/C=C\C/C=C\CCC(=O)NC(C)C(=O)O (centres undefined) | -21.3% (inactive)
27 | CCn1c(COc2c(C)cccc2C)nnc1SCc1nc2ccccc2c(=O)[nH]1 | 1.02% (inactive)
28 | Cc1ccnc(NC(=O)CCC(=O)N(CC(=O)NCc2ccccc2)Cc2ccco2)c1 | -4.12% (inactive)
29 | Cc1nc2c(ncn2-c2ccccc2)c(=O)n1NC(=O)CN1CCCC1 | 1.94% (inactive)
30 | CC(=O)Nc1sc2c(c1C(c1cccc(F)c1)N1CCN(CCO)CC1)CCCC2 (centres undefined) | 9.68% (inactive)
31 | CCCCC[C@H](O)/C=C/[C@@H]1[C@@H](CC(=O)CCC(=O)O)[C@@H](O)C[C@H]1O | -8.75% (inactive)
32 | O=C1C=C(c2ccccc2)CCC1 | -14.5% (inactive)
33 | COc1ccc(NC(=O)C2CCC(CNc3c(N4CCCCC4)c(=O)c3=O)CC2)c(OC)c1 (centres undefined) | 1.95% (inactive)
34 | COc1ccc(N2CCN(Cc3nnc(-c4ccccc4)o3)CC2)cc1 | -1.07% (inactive)
35 | CC/C=C\C/C=C\C/C=C\C/C=C\C/C=C\C/C=C\CCC(=O)NCCc1ccc(O)c(O)c1 | 4.18% (inactive)
36 | CCOC(=O)C1=NO[C@@]2(C=C(Br)C(=O)[C@H]3O[C@H]32)C1 | -5.58% (inactive)
37 | C=CCn1c(CCNC(=O)c2cccs2)n[nH]c1=S | 4.24% (inactive)
38 | Cc1ccccc1NC(=O)c1ccc(COc2ccc3c(C)cc(=O)oc3c2)cc1 | 6.34% (inactive)
39 | COC(=O)Cc1ccc(Oc2ncc(C(F)(F)F)cc2Cl)cc1 | -6.77% (inactive)
40 | CONc1nc2nonc2nc1NOC | -4.09% (inactive)
41 | CCCCCCCCCCCCC(NC(C)=O)(C(=O)OCC)C(=O)OCC | -26.2% (inactive)
42 | CCN(CC)CC(=O)Nc1sc2c(c1C(=O)c1ccccc1C)CCC2 | -4.05% (inactive)
43 | CCCCNC(=O)C1CCCN(S(=O)(=O)c2ccc(S(=O)(=O)NCC(C)C)cc2)C1 (centres undefined) | 9.52% (inactive)
44 | CCOc1cc(NC(=O)CCl)c(OCC)cc1NC(C)=O | 0.492% (inactive)
45 | CCn1c(CN2C(=O)CSc3ccccc32)n[nH]c1=S | 9.82% (inactive)
46 | CCOC(=O)N1CCN(c2cc(C)c([N+](=O)[O-])cc2F)CC1 | -4.22% (inactive)

Row | SMILES | activity change, negative = inhibition
47 | Cc1noc(C)c1C(=O)N(CC(=O)NC1CCCC1)Cc1ccccc1F | -1.52% (inactive)
48 | CC(C)Oc1ccc(CCc2nnc(SCC(=O)O)n2-c2ccccc2)cc1 | 0.212% (inactive)
49 | Cc1ccccc1CSc1nnc(CCCCCNC(=O)OC(C)(C)C)o1 | -7.03% (inactive)
50 | Cc1ccccc1CCN(CC(=O)NC1CCCCC1)C(=O)c1csnn1 | -11.9% (inactive)
51 | CCc1c(O)nc(SCC(=O)Nc2ccccc2)n(C(C)CC)c1=O (centres undefined) | 1.66% (inactive)
52 | COc1ccc(NC(=O)c2ccccc2[N+](=O)[O-])cc1OC | -4.17% (inactive)
53 | CC(C)(C)c1nnc(NC(=O)C2c3ccccc3Oc3ccccc32)s1 | -3.91% (inactive)
54 | O=C(Nc1ccc(N2CCOCC2)nc1)c1c(F)cccc1F | -7.51% (inactive)
55 | COc1ccc(/C=C/CN2CCCC(C(=O)c3cc(F)ccc3F)C2)cc1 (centres undefined) | -4.13% (inactive)
56 | Cc1cccc(CN2CCN(Cc3cnn(-c4ccccc4F)c3)CC2CCO)n1 (centres undefined) | 6.2% (inactive)
57 | CCCCc1ccc(NC(=S)NCCCN2CCOCC2)cc1 | 4.11% (inactive)
58 | C=CCC(C)(O)c1ccco1 (centres undefined) | 4.87% (inactive)
59 | COc1c(O)cc2oc(-c3ccc(O)c(O)c3)cc(=O)c2c1O | -6.71% (inactive)
60 | O=C1OCCN1C(=O)[C@H]1[C@H](c2ccc(F)cc2)C(c2ccccc2)=NN1c1ccc(Br)cc1 | 17.8% (inactive)
61 | C=C(C)C(=O)c1ccc(F)cc1 | 0.52% (inactive)
62 | CC(C)(C)OC(=O)NCCCCC1=CC2=CC(=O)C(C)(OC(=O)c3cccs3)C(=O)C2=CO1 (centres undefined) | -5.62% (inactive)
63 | C=C(C(C)=O)C(O)c1cccs1 (centres undefined) | -4.73% (inactive)
64 | COc1ccc(C(=O)OCC(=O)NC(=O)CCSc2ccccc2)cc1 | 8.51% (inactive)
65 | Cc1ccc(N2C(=O)C(CC(=O)Nc3cccc(F)c3)N(CCc3ccncc3)C2=O)cc1 (centres undefined) | -9.74% (inactive)
66 | CCCCCCCCn1c2c(c(=N)c3c1CCC3)CCCC2 | 1.8% (inactive)
67 | CN(c1ccc2nc3ccccc3c(=O)n2n1)C1CCCCC1 | 3.01% (inactive)
68 | Cc1ccc(Nc2nc(N)nc(CN3CCN(Cc4ccccc4)CC3)n2)cc1Cl | -11% (inactive)
69 | Cc1ccc(NC(=O)c2csc3c2CCCC3)cc1 | -2.99% (inactive)
